# KDM5B inh – inhibitors of human KDM5B histone demethylase; Q9UGL1; actives 2.6% (n = 220,000); KDM5B demethylase, FDH-coupled NADH fluorescence (FDH is formaldehyde dehydrogenase); Potency, µM (series often up to 57.7 µM), hits mostly inhibitors; active means well fitted inhibition curve with a large enough effect; further: nearly all actives have a fitted effect of over 70% in size
# Target sequence (Q9UGL1 whole entry, looked up): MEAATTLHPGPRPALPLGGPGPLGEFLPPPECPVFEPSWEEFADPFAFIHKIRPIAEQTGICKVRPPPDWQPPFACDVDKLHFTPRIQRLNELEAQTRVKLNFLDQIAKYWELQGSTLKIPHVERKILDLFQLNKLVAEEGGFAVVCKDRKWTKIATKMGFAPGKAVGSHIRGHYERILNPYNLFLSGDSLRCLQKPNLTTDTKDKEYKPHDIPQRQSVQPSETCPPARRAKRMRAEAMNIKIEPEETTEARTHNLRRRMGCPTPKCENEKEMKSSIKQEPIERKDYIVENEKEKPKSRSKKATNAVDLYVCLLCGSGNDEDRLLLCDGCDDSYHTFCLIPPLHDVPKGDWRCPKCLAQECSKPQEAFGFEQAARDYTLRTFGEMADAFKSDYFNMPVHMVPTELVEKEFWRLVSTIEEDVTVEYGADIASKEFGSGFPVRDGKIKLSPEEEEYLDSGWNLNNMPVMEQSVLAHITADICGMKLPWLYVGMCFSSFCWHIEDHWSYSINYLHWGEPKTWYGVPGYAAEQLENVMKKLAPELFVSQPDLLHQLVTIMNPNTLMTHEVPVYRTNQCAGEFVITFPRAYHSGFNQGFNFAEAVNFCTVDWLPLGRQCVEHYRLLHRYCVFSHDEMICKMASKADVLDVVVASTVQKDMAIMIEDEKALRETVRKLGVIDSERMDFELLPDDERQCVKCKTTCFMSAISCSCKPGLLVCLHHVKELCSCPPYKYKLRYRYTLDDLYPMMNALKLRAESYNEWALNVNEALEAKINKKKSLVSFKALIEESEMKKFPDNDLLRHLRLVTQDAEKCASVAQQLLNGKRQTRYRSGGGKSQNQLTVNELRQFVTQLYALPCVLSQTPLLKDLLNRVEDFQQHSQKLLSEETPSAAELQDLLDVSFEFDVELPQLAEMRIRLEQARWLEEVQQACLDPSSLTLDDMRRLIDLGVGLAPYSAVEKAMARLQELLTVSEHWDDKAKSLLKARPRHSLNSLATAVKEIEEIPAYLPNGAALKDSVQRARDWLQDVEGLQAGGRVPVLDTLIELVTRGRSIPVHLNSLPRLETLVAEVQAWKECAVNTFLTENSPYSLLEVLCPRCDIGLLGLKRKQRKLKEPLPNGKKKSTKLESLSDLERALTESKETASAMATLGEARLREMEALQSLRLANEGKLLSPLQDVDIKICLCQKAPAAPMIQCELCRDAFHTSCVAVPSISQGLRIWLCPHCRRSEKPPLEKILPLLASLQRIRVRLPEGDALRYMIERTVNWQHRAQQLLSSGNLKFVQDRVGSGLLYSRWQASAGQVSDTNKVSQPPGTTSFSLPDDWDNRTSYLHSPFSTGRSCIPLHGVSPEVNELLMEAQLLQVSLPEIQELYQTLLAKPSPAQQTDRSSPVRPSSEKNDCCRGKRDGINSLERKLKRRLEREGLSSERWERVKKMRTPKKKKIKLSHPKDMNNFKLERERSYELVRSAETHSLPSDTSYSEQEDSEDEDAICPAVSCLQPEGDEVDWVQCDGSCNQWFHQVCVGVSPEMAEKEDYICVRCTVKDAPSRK
#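 Here, H3K4me3 peptide (12.5 µM in substrate mix) is demethylated by KDM5BΔAP, 200 nM final, after 10 min compound exposure. Formaldehyde product is coupled through FDH (0.25 U/mL in mix) to NADH fluorescence; 30-min ΔRFU feeds dose-response curves.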
# Hits are given with their value; - = inactive. This is one part of a sample in which hits are shown more often than they occur.
SMILES,KDM5B inh
COc1cc(Cl)c(C)cc1NC(=O)c1cc(=O)n2c(nc3ccccc32)s1,-
COC(=O)C1=C(N)Oc2n[nH]c(-c3ccccc3)c2C12C(=O)N(Cc1cccc(F)c1)c1ccccc12 (stereo unspecified),-
CCC(C(=O)NCc1nnc2ccc(-c3ccccc3)nn12)c1ccccc1 (stereo unspecified),22.4µM
O=C(Nc1ccc(Cl)cc1)c1nc2c(o1)CCN(Cc1cccc(O)c1)CC2,32µM
Cc1noc(C)c1-c1cc2cc(CN(C)C)oc2c(NCc2cccnc2)n1,-
NC(=O)c1ccc(CN(C(=O)Cc2cccc(C(F)(F)F)c2)C2CC2)cc1,-
CCOC(=O)CCCCCCN,-
O=C1NCc2ccccc2CC12CCCCN2Cc1ccc(F)cc1 (stereo unspecified),-
Cc1cccc(C(=O)NC2CCCCCC2)n1,-
CC(CN1CCOCC1)OC(=O)COc1ccc(Br)cc1 (stereo unspecified),-
CCOc1ccc(C(=O)N2CCN(c3ncccn3)CC2)cc1,-
CCCc1ccc(S(=O)(=O)N2CCc3nc4cc[nH]n4c(=O)c3C2)cc1,14µM
CN(Cc1ccco1)C(=O)c1cc(-c2ccncc2)nc2ccccc12,-
COC(=O)c1sc(N2C(=O)C(=O)/C(=C(/O)c3cccc(OC)c3)C2c2ccccc2F)nc1C (stereo unspecified),-
Cc1ccc(C(=O)C(C)n2c(N3CCOCC3)nc3c2c(=O)n(C)c(=O)n3C)cc1 (stereo unspecified),-
Cc1ccc2c(-c3oc4ccccc4c3NC(=O)C3CC3)cc(=O)oc2c1C,-
O=C(c1cc(-c2ccc(Br)cc2)on1)N1CCOCC1,-
Cn1ccnc1-c1cn(Cc2ccccc2Cn2cccn2)nn1,-
CCOc1ccc(-c2noc(-c3ncn4c3COC(c3ccc(F)cc3)C4)n2)cc1 (stereo unspecified),-
COc1ccc(Cl)cc1NC(=O)Cn1c(N2CCCCC2)nc(C)c(C)c1=O,20µM
Cc1ccc(-c2ncc(NC(=O)c3cc(F)ccc3F)cn2)cc1,28µM
O=C(COC(=O)COc1ccc(C2SCCCS2)cc1)Nc1ccc(F)c(F)c1,-
Cc1ccc(-c2cc(C(=O)NCC(=O)N(C)C)c3ccccc3n2)cc1,-
Cc1cc(C)c(CNC(=O)c2cc(-c3ccccc3F)cc3c2OCCN3C)c(=O)[nH]1,32µM
O=C(NNC(=S)Nc1ccccc1)C(c1ccccc1)c1ccccc1,-
SMILES,KDM5B inh
CC(C)c1ccc(CS(=O)(=O)Cc2ccc(C#N)cc2)cc1,-
COc1ccc(-c2cc(C(=O)O)c3cccc(C)c3n2)cc1,-
COC(=O)[C@@H]1Cc2ncn(Cc3ccccc3)c2CN1S(=O)(=O)c1cccc(C(F)(F)F)c1,-
Cc1nc(C)c(C(=O)N2CCCn3cc(-c4ccccc4F)nc32)s1,-
COc1ccc(C(=O)N[C@H]2CC[C@]3(C)CCC([C@H](C)C(=O)N(C)Cc4cccnc4)[C@H](O)[C@H]3[C@@H]2C)cc1 (stereo partly specified),-
CCN(CCC#N)Cc1ccc(Br)s1,-
O=C(COc1ccc(C(=O)c2ccccc2)cc1)NCc1ccccc1CN1CCCC1,-
Cc1cccc(C)c1N1CC(O)=C(c2nc3ccccc3[nH]2)C1=N,-
COc1ccc(CCNC(=O)CSc2nc(-c3ccc4c(c3)OCO4)ccc2C#N)cc1OC,-
Cc1[nH]c2c(ccc3ccccc32)c1C,-
O=C(N1CCCC1)C1(CCO)CCN(c2ncccn2)C1 (stereo unspecified),28µM
Cn1ccc(C(=O)NCc2nnc3n2C(C(=O)NCC2CC2)CC3)n1 (stereo unspecified),100µM
CCn1c(CNC(=O)c2ccccc2F)nnc1SCCOc1ccccc1,-
FC(F)(F)c1ccccc1CNCc1ccccc1,-
COCCOc1ccnc(-c2noc([C@@H]3CCCN3Cc3ccc(S(C)(=O)=O)cc3)n2)c1,-
CNc1c(NC(=O)Nc2ccc(Cl)cc2)c(=O)oc2ccccc12,-
CC(C)c1noc(CN2CCN(C(=O)N3CCCCC3)CC2)n1,-
Cc1ccccc1COc1ccccc1C=O,-
CCc1noc(-c2cccn3c(CNC(=O)c4cc(C)ccc4C)nnc23)n1,10µM
Cc1ccc(CNCc2ccc(C)s2)cc1,-
CC(C)CCSc1nc2c(c(=O)[nH]c(=O)n2C)n1CC(O)COc1ccc(Cl)cc1 (stereo unspecified),-
CNc1c(NC(=O)Cc2cccs2)c(=O)oc2ccccc12,-
CCc1ccc(CNc2ncncc2-c2nc(-c3ccccc3)no2)cc1,28µM
CCCNC(=O)CSc1c(CC)cnc2c1c(=O)n(C)c(=O)n2C,-
COCCNC(=O)C1Cn2cccc2C(=O)N1Cc1ccccc1 (stereo unspecified),-
SMILES,KDM5B inh
N#Cc1cccc(NC(=O)O[C@@H]2CO[C@H]3[C@@H]2OC[C@@H]3Nc2nccc(-c3cccc(C#N)c3)n2)c1,-
CC(C)CCC1(C)NC(=O)N(Cc2cc(F)cc3cccnc23)C1=O (stereo unspecified),-
COc1cccc(C(=O)NC2CCN(c3cc(-c4ccc(Cl)cc4)[nH]n3)CC2)c1,-
CCc1c(C)sc(NC(=O)C2CCC2)c1C#N,-
COCCNC(=O)c1cnc2c(c1)N(Cc1ccccc1C(F)(F)F)CCC2,35µM
CCc1cccc2c(C=O)c[nH]c12,-
COCC(=O)N[C@H]1CCN2C(=O)c3cc(-c4ccc(F)cc4F)ccc3NC(=O)[C@@H]2C1,-
Cc1cc2nc(CSCC(=O)Nc3cccc(C)c3C)cc(=O)n2o1,-
CC(C)(Oc1nn(CCN2CCOCC2)c2ccccc12)C(=O)NCc1ccccc1,-
O=C(c1ccc2cc[nH]c2c1)N1CCCC(Cc2noc(-c3ccccc3)n2)C1 (stereo unspecified),-
C1CCC(c2nc(CCOCC3CCCC3)no2)NC1 (stereo unspecified),28.2µM
COCC(=O)N(C1CCOCC1)C1CCN(Cc2cccnc2)CC1,-
CCOc1ccccc1CN1C[C@@H](NC(=O)COC)C[C@H]1CO,-
CN(Cc1cccnc1)C(=O)CCC1CCN(S(=O)(=O)c2ccccc2)CC1,-
CC(C)(C)CC(=O)N1CCCC(CN2CCN(c3ccccn3)CC2)C1 (stereo unspecified),-
FC(F)(F)c1cccc(Nc2cnc3ccc(-n4ccnc4)nn23)c1,-
CN(Cc1ccc2c(c1)OCO2)C(=O)c1cccc(OCc2ccccc2)c1,-
Cc1ccc(S(=O)(=O)N(CC(=O)Nc2ccccc2C(=O)O)c2cccc(Cl)c2)cc1,-
O=C(c1cc2ccccc2[nH]1)N1CCCC(c2nc(CCOCC3CC3)no2)C1 (stereo unspecified),-
CC1(CNc2ccccc2)COc2ccc(C(=O)NCCc3ccccn3)cc2N1 (stereo unspecified),22µM
Cc1cn2cc(CNC(=O)c3ccc(CN4CCCN(C)CC4)[nH]c3=O)nc2s1,28µM
Cn1c(=O)c2c(ncn2CC(=O)Nc2ccc(Br)cc2)n(C)c1=O,-
Cc1cc(C(=O)N2CCN(c3ccccc3)CC2)c2ccccc2n1,-
Cc1cc2cc(C(=O)N3CCN(c4ncccc4C#N)CC3)ccc2o1,28µM
O=C(Nc1ccc2ncnc(N3CCCCC3)c2c1)c1ccc(F)cc1,-
CC(C)C[C@@H]1N[C@H](C(=O)NCc2ccccc2)Cc2cn(Cc3cccnc3)c3cccc1c23,-
COc1ccc(CCN2C(=O)CCC2(C)C(=O)NCc2ccc(C)cc2)cc1OC (stereo unspecified),-

# Assay outcomes (PubChem BioAssay)
